GLS inh = inhibitors of human glutaminase (GLS); O94925; GLS enzymatic activity, qHTS titration; Potency, µM (series often up to 45.5 µM), inactives show top-dose activity change, negative = inhibition, most hits filed as inhibitors; hit rate 0.21% among 410,000; AID 624170; further: on the % scale 0 is the no-effect control and ±100 the full control effect
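Compounds were pin-transferred onto hKGA, after which L-glutamine (1 mM solution) and a detection mix of glutamate oxidase, HRP and Amplex Red were added. Initial and 30 min RT fluorescence reads were collected.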
HP1b binding inh = blocks HP1-beta chromodomain binding to methylated histone tails; hit rate 0.56% among 390,000; AlphaScreen HP1-beta / biotin-H3K9me3 peptide binding; Potency, µM (titrated, usually from 114 µM), for inactives: at the highest dose activity change, negative = inhibition, most hits filed as inhibitors; AID 540317; further: nearly all actives have a fitted effect of over 70% in size
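AlphaScreen: HP1-beta (50 nM) preformed 30 min with biotin-H3(1-18)K9me3 peptide (50 nM) in PBS pH 7.4, 0.01% Tween-20. Compound added for 30 min at RT, then streptavidin donor/nickel chelate acceptor beads (10 ug/mL) for 30 min.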
L3MBTL1 inh = blocks human L3MBTL1; Potency, µM (titrated, usually from 57.1 µM), for inactives: top-dose activity, negative = inhibition, hits mostly inhibitors; AID 485360; AlphaScreen L3MBTL1–H3K9me1 peptide binding; hit rate 0.66% among 230,000; further: on the % scale 0 is the no-effect control and ±100 the full control effect; nearly all actives have a fitted effect of over 60% in size
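Read-out is AlphaScreen signal from streptavidin donor and nickel chelate acceptor beads (10 ug/mL final each) bridging L3MBTL1 (50 nM) and biotinylated K9-monomethylated H3(1-15) peptide (75 nM), after 30 min compound exposure at room temperature.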
G9a block = inhibitors of human histone lysine methyltransferase G9a; AID 504332; Potency, µM (top dose mostly 102 µM), without a hit: top-dose activity, negative = inhibition, usual class: inhibitors; Q96KQ7; G9a H3K9 monomethylation, AlphaScreen, 2 h; hit rate 8.8% among 350,000; further: on the % scale 0 is the no-effect control and ±100 the full control effect; nearly all actives have a fitted effect of over 75% in size
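AlphaScreen detection with an anti-monomethyl H3K9 antibody quantified product after a 2 h room-temperature reaction containing 500 nM biotinylated H3K9 peptide, 20 µM SAM and 20 nM enzyme, which had been preincubated 15 min with compound.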
JMJD2A Tudor = inhibitors of human JMJD2A Tudor domain; O75164; AlphaScreen JMJD2A-Tudor / H3K4me3 peptide binding; Potency, µM (series often up to 114 µM), for the others: at the highest dose activity change, negative = inhibition, actives largely listed as inhibitors; hit rate 4.4% among 390,000; AID 504339; further: on the % scale 0 is the no-effect control and ±100 the full control effect; nearly all actives have a fitted effect of over 50% in size
BAZ2B block = blocks human BAZ2B | Q9UIF8 | AlphaScreen BAZ2B-H3K14Ac peptide displacement | Potency, µM (top dose mostly 114 µM), inactives show at the highest dose activity change, negative = inhibition, actives largely listed as inhibitors | hit rate 4.4% among 360,000 | AID 504333; further: on the % scale 0 is the no-effect control and ±100 the full control effect; nearly all actives have a fitted effect of over 60% in size
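AlphaScreen luminescence quantifies BAZ2B engagement of H3K14Ac peptide; the protein and biotinylated peptide are both at 50 nM final, buffer PBS pH 7.4 with 0.01% Tween-20, all steps at room temperature.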
Numbers without * were called inactive; ? = inconclusive; . = no result shown; [ ] = another dose, or the depositor's remark. This is a sample that favours compounds with a hit; in the whole collection about 10% have one here. The call rests on the fitted dose curve; in most records, active means well fitted curve in the direction sought with a large enough effect; inconclusive means small, poorly fitted or top-dose-only effect, or another doubt; inactive means no such curve, though single readings can be large; an effect the other way counts as inactive or inconclusive. Potency means the concentration at half of the fitted maximal effect.

SMILES	GLS inh	HP1b binding inh	L3MBTL1 inh	G9a block	JMJD2A Tudor	BAZ2B block
S=c1[nH]nc(C2CCCCC2)n1/N=C/c1ccccc1Br	59%	?	.	7.1µM*	18µM*	-39%
Cc1ccccc1NCc1cccn1-c1nnc(N2CCC(C)CC2)s1	5%	10%	.	-4%[59 µM]	-28%	16%[57.1 µM]
Cc1ccc(SCC(c2ccccc2)N2CCN(C)CCC2=O)cc1 (stereo unspecified)	.	7%	.	.	-23%	.
Cc1nc(Nc2cnc(/C=C/c3cc(C(=O)Nc4cccc(C(F)(F)F)c4)ccc3C)cn2)cc(N2CCNCC2)n1	0%	?	-3%	32µM*	?	-38%
Cc1cc(C(C)(C)C)cc(C)c1Cn1c2[n+](c3ccc(C(F)(F)F)cc31)CCCCC2	-13%	3%	-2%	-47%	?	1%
Cc1cc(C)nc(SCC(=O)N/N=C\c2sccc2C)n1	3%	25%	?	10%	-9%	0%
CCOc1cc(N2CCOCC2)c(OCC)cc1NC(=O)CN1C(=O)C2CC=CCC2C1=O (stereo unspecified)	9%	14%	.	16%	-16%	-3%
O=[N+]([O-])c1ccccc1/C=N/n1c(-c2cccnc2)n[nH]c1=S	1%	9%	9%	2.5µM*	2.2µM*	-27%
CS(=O)(=O)c1ccc(Sc2nc3ccccc3s2)c([N+](=O)[O-])c1	0%	2%	-13%	0%[59 µM]	?	-38%
COc1ccc(C(=O)CN2CCN(c3cc(C)nc4ccccc34)CC2)cc1	1%	37%	-10%	13µM*	-17%	-12%
C#CCOCCOCCOCCNc1nc(N2CCN(C(=O)[C@H](CCCCN)n3cc(C(N)CO)nn3)CC2)nc(N2CCN(C(=O)[C@H](CCC(=O)O)n3cc(C(N)[C@H](C)CC)nn3)CC2)n1 (stereo partly specified)	.	.	-18%	?	.	40µM*
CN(C)S(=O)(=O)c1ccc(-c2csc(N/N=C/c3ccc(O)cc3)n2)cc1	?	-2%	-11%	22µM*	?	?
O=C(Oc1ccc(Br)cc1C(=S)N1CCOCC1)c1ccccc1	-8%	-15%	.	45µM*	-20%	10%
COc1ccc(-c2ccc(/C=C3\C(=O)N(c4ccccc4)N=C3c3ccccc3)o2)c([N+](=O)[O-])c1	-2%	3.5µM*	-17%	7.1µM*	?	8.9µM*
Fc1ccc(-n2cc(-c3ccccc3)c3c(NC4CCCCC4)ncnc32)cc1	3%	32%	.	-6%[59 µM]	-22%	?
COCCCNC(=O)c1ccc2c(c1)NC(=O)C(C(C)C)N2 (stereo unspecified)	4%	20%	.	3%[59 µM]	-14%	2%
O=C(CC1Sc2ccccc2NC1=O)Nc1cccc(C(F)(F)F)c1 (stereo unspecified)	-16%	-9%	.	8%[59 µM]	-3%	-2%
CC(C)Nc1nc(Cl)nc(N(C#N)CN2C(=O)c3ccccc3C2=O)n1	-4%	-8%	-8%	28µM*	?	-8%
COc1ccc(C2CC(=O)c3cc(-c4nc(-c5cccc(Cl)c5)cs4)c(=O)[nH]c3C2)cc1OC (stereo unspecified)	-5%	55%	.	24%[59 µM]	-13%	-1%
NC(=O)CC(NC(=O)c1ccc(Br)cc1)c1ccc(NC2CCCCCCC2)c([N+](=O)[O-])c1 (stereo unspecified)	0%	-16%	-12%	79µM*	?	?
O=C(Cc1cccs1)Nc1c(C(=O)Nc2ccc(F)cc2)oc2ccccc12	6%	60%	.	42%[59 µM]	-8%	28%
CC(C1CC2CCC1C2)n1c(-c2ccco2)n[nH]c1=S (stereo unspecified)	11µM*	?	-15%	2.2µM*	20µM*	?
COc1cc(/C=N/S(=O)(=O)c2ccccc2)cc(OC)c1O	52%	12%[57 µM]	.	?	-21%	-18%
CC12CCC(=O)N1C(C(=O)Nc1nc3c(F)cc(F)cc3s1)CS2 (stereo unspecified)	-14%	27%	.	45µM*	-21%	-1%

High-throughput results from PubChem.
